Screening data (PubChem BioAssay)
Most compounds without a hit are left out; they make up all but 0.56% or so of the library.
PDI inh = inhibitors of human protein disulfide isomerase. P07237. inhibition, % at 10 µM. PDI insulin aggregation turbidity, A650, 90 min. AID 588391. 350,000 compounds, 0.052% hits;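 active = mean inhibition across replicates of 30% or more, whatever share of single replicates reach that level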
Vif imaging = HIV Vif inhibition | inhibition, % at 7.49 µM | HEK293T cells, Vif self-association by quenched fluorescence, imaging, 24 h | AID 602346 | 340,000 compounds, 0.35% hits; in the data active = inhibition above about 50%, passing the limit was not always enough
ERp5 inh = inhibitors of human ERp5. 350,000 compounds, 0.05% hits. ERp5 insulin aggregation, absorbance 650 nm, 90 min. inhibition, % at 9.99 µM;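 active = mean replicate inhibition above about 25%, with every replicate also reaching it, limit read from the data, passing the limit was not always enough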
Target sequence (Q15084 whole entry, looked up): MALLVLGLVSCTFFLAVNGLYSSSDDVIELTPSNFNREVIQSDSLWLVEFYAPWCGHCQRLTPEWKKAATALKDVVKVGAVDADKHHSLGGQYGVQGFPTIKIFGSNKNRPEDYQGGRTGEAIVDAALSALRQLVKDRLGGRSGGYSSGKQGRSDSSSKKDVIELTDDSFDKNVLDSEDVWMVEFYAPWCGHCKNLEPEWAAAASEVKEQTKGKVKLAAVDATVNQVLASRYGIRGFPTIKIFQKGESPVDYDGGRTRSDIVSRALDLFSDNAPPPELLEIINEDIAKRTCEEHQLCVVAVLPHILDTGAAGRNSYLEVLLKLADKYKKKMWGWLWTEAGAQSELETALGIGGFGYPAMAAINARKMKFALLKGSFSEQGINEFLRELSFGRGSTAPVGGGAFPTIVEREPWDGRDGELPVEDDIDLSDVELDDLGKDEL
PvdQ inh = P. aeruginosa PvdQ acylase inhibition; 340,000 compounds, 0.063% hits; inhibition, % at 10 µM; purified PvdQ acylase, fluorescence plate reader; AID 488965; in the data active = inhibition above about 30%, passing the limit was not always enough;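 note: 0% = vehicle neutral wells and 100% = reference inhibitor wells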
Glyco luc inh = blocks N-linked glycosylation in D54 reporter cells. D54 ERlucT glycosylation luciferase reporter, 24 h; percent of 100 nM tunicamycin response. 360,000 compounds, 0.23% hits. reporter increase, % at 12.5 µM;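 active = mean luciferase reporter signal, scaled so untreated is 0 and the glycosylation-blocking control 100, at or above a set limit in every replicate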;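 note: luciferase carries N-glycosylation sites so blocking glycosylation raises the light; 0% = median of neutral control wells and 100% = median of 100 nM tunicamycin wells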
Active calls of the source: *; . = not tested or not shown.

SMILES | PDI inh | Vif imaging | ERp5 inh | PvdQ inh | Glyco luc inh
O=C(C[C@@H]1C/C=C/CC[C@H](Cc2ccc(F)cc2)C(=O)OC[C@@H](Cc2ccccc2)NC1=O)N[C@H](CO)Cc1ccccc1 | 0.6 | 7.6 | -2.6 | -9.6 | 126.0*
CCn1nc(C)c(/C=N/NC(=O)Cn2nnc(N)n2)c1C | 1.2 | 59.1* | 0.5 | -4.0 | 1.1
O=C1[C@H]2[C@@H](c3ccc(F)cc3)N3C(=O)N(c4cccc(Br)c4)C(=O)[C@@]3(Cc3ccccc3)[C@H]2C(=O)N1C1CCCCC1 | 3.3 | -6.0 | 2.0 | -10.1 | 67.2*
COCCCn1c(=N)c(C(N)=S)cc2c(=O)n3cccc(C)c3nc21 | 2.4 | -11.8 | -3.9 | -16.3 | 3.8
CCOc1ccc(OC(=O)C(CCS(C)(=O)=O)N2C(=O)c3ccccc3C2=O)cc1 (stereo not drawn) | 2.1 | 5.0 | 0.5 | -0.8 | -3.8
Clc1ccc(C2Nc3cccc4cccc(c34)N2)cc1Cl | -0.6 | 57.9* | -0.6 | -18.9 | 3.1
CCOC(=O)/C=c1/s/c(=C/c2ccc3cc(OC)ccc3c2)c(=O)n1CC(=O)NCC1CCCO1 (stereo not drawn) | -10.8 | -12.8 | 0.7 | -4.7 | -1.6
Cc1ccc(/C=N/NC(=O)Cn2nnc(N)n2)cc1 | -1.9 | 23.6 | 1.8 | -7.2 | 1.0
C[C@H]1CN([C@@H](C)CO)C(=O)c2cccc(NC(=O)Nc3ccc(C(F)(F)F)cc3)c2O[C@H]1CN(C)Cc1ccncc1 | . | . | 1.6 | . | .
O[C@@H]1[C@@H](O)C=C2CCN3Cc4cc5c(cc4[C@H]1C23)OCO5 (stereo partly drawn) | 9.3 | -2.7 | 1.6 | 5.2 | -20.6
COc1c(Br)cc(Br)cc1/C=C1/C(=O)N=C(N)N1C | -4.2 | 95.5* | -3.1 | -1.7 | -0.4
Cc1ccc2c(CC(=O)N3CCc4ccccc43)coc2c1 | -0.4 | -4.3 | . | -4.7 | -6.5
COc1ccc(-c2nc3ccccc3s2)cc1 | -56.4 | 2.7 | -0.7 | 67.3* | -16.6
CCN1C(=O)CC(C(C)C)N(C2CCCC2)c2nc(Nc3ccc(C(=O)NC4CCN(C)CC4)cc3OC)ncc21 (stereo not drawn) | -1.0 | 12.9 | . | -0.4 | 17.7
COC(=O)c1sc(-c2ccc(Cl)cc2)cc1NC(=O)CSCC(=O)O | -4.1 | 51.3* | 3.2 | 14.6 | -1.1
CCCCCCCCCCCCCCCC[n+]1ccc(C(N)=O)cc1 | -17.1 | -5.0 | . | 2.9 | -12.3
CC1=CC(C)[C@H](/C=N/n2c(=O)[nH]c3c([nH]c4ccc(C)cc43)c2=O)C(C)C1 (stereo partly drawn) | -1.9 | -0.5 | 2.5 | -14.0 | 60.1*
CC(C)C[C@@H](CN1CCC[C@H]1CN1C(=O)C(=O)NC[C@@H]1Cc1ccccc1)N1C[C@H](Cc2ccc(O)cc2)N(CCc2ccccc2)C(=O)C1=O | . | . | -0.3 | . | .
O=C(NCc1ccccn1)c1[nH]c(C(F)(F)F)nc1-c1ccccc1 | . | -0.6 | 1.6 | . | -1.8
CCOC(=O)c1ccccc1NC(=O)COC(=O)C1CC(=O)N(CCc2ccccc2)C1 (stereo not drawn) | 8.2 | -1.2 | -0.7 | -14.6 | 1.4
CCOc1cc(C2Nc3ccccc3C(=O)N2c2ccccc2)ccc1O (stereo not drawn) | -8.3 | -5.6 | -1.4 | -8.8 | 1.7
Cc1cc(C)nc(NS(=O)(=O)c2ccc(NC(=O)c3ccc(N4C(=O)CCC4=O)cc3)cc2)n1 | 5.9 | 9.1 | . | 44.1* | -3.9
COc1ccccc1-c1cccc2nccn12 | -67.0 | 66.8* | -2.8 | . | 0.6
O=C(CCN1CCOCC1)Nc1ccc(Cl)cc1 | 6.2 | 74.0* | 1.9 | -2.0 | 2.9
Cn1c(COc2ccccc2)nnc1SCC(=O)Nc1nnc(C2CC2)s1 | -1.9 | 13.1 | 26.9* | -12.8 | 1.1
SMILES | PDI inh | Vif imaging | ERp5 inh | PvdQ inh | Glyco luc inh
COc1ccc(OC)c(C(=O)COC(=O)COc2ccccc2)c1 | 2.1 | -4.6 | 2.3 | -7.6 | -1.6
CCOC(=O)[C@H]1[C@H]2COc3ccc(Cl)cc3[C@@H]2N2C(=O)[C@@H](CO)NC(=O)[C@@]12C | 7.2 | -3.1 | -2.1 | 10.8 | 2.3
COc1ccc2c3c(n(C)c2c1)[C@H](CO)N(S(C)(=O)=O)CC31CCN(CC2CCCC2)CC1 | . | . | 59.7* | . | .
COc1cccc(C(NC(C)=O)c2nc(-c3ccccc3C)cs2)c1 (stereo not drawn) | -1.9 | 0.5 | 1.3 | . | 45.0*
CCOc1ccc2nc(NS(=O)(=O)c3ccc(NC(C)=O)cc3)sc2c1 | 0.6 | 4.4 | . | -6.2 | 0.1
CCCCC(=O)NCc1ccc2c(c1)cc(C)n2C | 8.1 | 67.7* | . | 3.0 | 1.3
CSc1ccc(/C=C/C(=O)OCC(=O)N(C)CCC#N)cc1 | 1.6 | 7.6 | -2.2 | 4.9 | -0.4
C[C@@H]1CN=C2N(CCNC(=O)CCC3CCCCC3)[C@H](Cc3ccc(O)cc3)CN21 | 7.0 | -4.7 | 3.5 | -13.1 | -0.2
Cc1ccc2nc(Cl)c(/C=C/C(=O)c3ccco3)cc2c1 | -5.7 | -12.3 | . | -9.6 | 42.4*
COc1ccc2c3c(n(C)c2c1)[C@H](CO)N(S(C)(=O)=O)CC31CCN(CC2CCCCC2)CC1 | . | . | -3.9 | . | .
CCCN1C[C@H](C)[C@@H](OC)CN(C)C(=O)c2cc(NC(=O)c3ccc(F)cc3)ccc2OC[C@H]1C | . | . | 5.8 | . | .
CCCn1c(SCC(=O)NNC(=O)c2ccc(C)cc2)nnc1C(C)C | 7.6 | 55.2* | 1.5 | -10.9 | 1.8
COc1ccc(NC(=O)c2cc(S(=O)(=O)N(C)C)ccc2N2CCCC2)cc1Cl | 2.6 | 3.0 | 1.6 | -2.2 | 36.5*
C=CC(C)(O)CCCC(C)CCCC(C)CCCC(C)C (stereo not drawn) | . | 159.6* | -0.5 | -11.6 | -1.0
CC(C)C(c1nnnn1CC1CCCO1)N1CCN(C2CCCC2)CC1 (stereo not drawn) | 3.1 | 57.1* | . | 12.5 | -3.6
CNS(=O)(=O)c1cccc(C(=O)Nc2cccnc2)c1 | 4.0 | 51.4* | . | -11.3 | -1.0
O=C(CCl)Nc1cccc(S(=O)(=O)NC2=NCCC2)c1 | 10.8 | 3.2 | -2.7 | 1.6 | 60.2*
CCn1c(/C=C/N(C(C)=O)c2ccccc2)[n+](CC)c2ccc(Cl)cc21 | -10.3 | -0.4 | 3.9 | -12.4 | 3.4
O=C(CCN1CCOCC1)NNC(=S)NC(=O)c1ccccc1 | 4.3 | 69.4* | 2.1 | -12.2 | 1.8
Cc1cccc(C(=O)N[C@H](C(=O)Nc2nc3ccccc3[nH]2)C(C)C)c1 | 6.3 | 78.5* | -2.2 | -8.7 | 8.8
Cc1ccc(NCCN(C)C)c2c(=O)c3cc(O)ccc3sc12 | 1.0 | -3.7 | 13.9 | -6.1 | 62.5*
COc1ccccc1-c1c(C)c(C)nc(N)c1C#N | -3.6 | 24.1 | . | -10.0 | 0.0
O=C(NCc1ccccc1)N1CCN(c2ccccc2F)CC1 | -4.4 | -3.6 | . | -3.2 | 0.0
O=C(Nc1ccc2c(c1)nc1n2CCOC1)c1ccccc1 | -9.2 | 58.3* | . | -7.3 | 0.5
C[C@H](NC(=O)C[C@@H]1C=C[C@H](NC(=O)Cc2ccccn2)[C@@H](CO)O1)c1ccccc1 | . | . | 6.0 | . | .
C[C@@H]1O[C@@H](Oc2c(-c3ccc(O)c(O)c3)oc3cc(O)cc(O)c3c2=O)[C@H](O)[C@H](O)[C@H]1O | 73.0* | -5.4 | 1.8 | -13.5 | 1.0
CN1CC(=O)N2Cc3[nH]c4ccccc4c3C[C@H]2C1=O | 5.6 | -9.0 | 2.9 | -13.9 | 2.8
